Measurements: PubChem BioAssay (NCATS)
Records with an inconclusive call do not appear. Calls of active or inactive are those of the source. Calls follow the shape of the dose curve; as a rule, active = well fitted cell-killing curve with a large enough effect; inconclusive = small, poorly fitted or top-dose-only effect, or effect the other way; inactive = no such curve, though single readings can be large or run the other way.

Assay: Quantitative High-Throughput drug screen in 47 multiple myeloma cell lines against the NCATS MIPE library collection: L363_DSMZ cell viability assay (AID 1918984); also: nearly all actives have a fitted effect of over 40% in size
Conditions: L363 myeloma viability, CellTiter-Glo ATP luminescence, 48 h; series mostly up to 45.8 µM
In short: (§1)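 Cells were exposed to library compounds for 48 hours, after which ATP was measured by CellTiter-Glo. Signal was taken as median relative luminescence units.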
Potency is read from the fitted curve at half-maximal effect.

SMILES	Potency
N=c1c2c(-c3ccccc3)c(-c3ccccc3)n(Cc3ccccc3)c2ncn1C1CCC(O)CC1 (configuration not stated)	5.26 µM (active)
C[C@]12CC[C@H]3[C@@H](CCC4=CC(=O)CC[C@@]43C)[C@H]1CC[C@H]2OC(=O)CCC1CCCC1	inactive
CC[C@H]1C=CC=CC[C@@H](C)[C@H](O)[C@@](C)(O)C(=O)[C@@H](C)[C@H](O)[C@@H](C)C(=O)[C@@H](C)[C@H](O)[C@@H](C)C=CC(=O)O[C@@H]2[C@@H](C)[C@H](CC1)O[C@]1(CC[C@H](C)[C@H](C[C@@H](C)O)O1)[C@H]2C	0.001 µM (active)
CCN1C[C@]2(OC(=O)c3ccccc3NC(C)=O)CC[C@H](OC)[C@@]34[C@H]5CC6[C@@H](OC)C[C@](O)(C(C[C@@H]23)[C@@H]14)[C@@]5(O)[C@@H]6OC	inactive

Assay: Quantitative High-Throughput drug screen in 47 multiple myeloma cell lines against the NCATS MIPE library collection: KMS34_JCRB cell viability assay (AID 1918985); also: nearly all actives have a fitted effect of over 40% in size
Conditions: KMS34 myeloma viability, CellTiter-Glo ATP luminescence, 48 h; series mostly up to 45.8 µM
In short: as §1

SMILES	Potency
O=C1C=CC[C@@H]2[C@H]3CCCN4CCC[C@@H](CN12)[C@@H]34	inactive
CC(C)N[C@@H]1CCn2c(=O)[nH]c3cccc(c32)[C@@H]1O	10.5 µM (active)
N=c1c2c(-c3ccccc3)c(-c3ccccc3)n(Cc3ccccc3)c2ncn1C1CCC(O)CC1 (configuration not stated)	13.2 µM (active)
CSCC[C@@H](NC(=O)[C@@H](Cc1ccccc1)NC(=O)CNC(=O)CNC(=O)[C@@H](N)Cc1ccc(O)cc1)C(=O)O	inactive
Cc1c(N)nc([C@H](CC(N)=O)NC[C@@H](N)C(N)=O)nc1C(=O)N[C@H](C(=O)N[C@@H](C)[C@H](O)[C@@H](C)C(=O)N[C@@H](C(=O)NCCc1nc(-c2nc(C(=O)NCCC[S+](C)C)cs2)cs1)[C@@H](C)O)C(O[C@H]1O[C@H](CO)[C@H](O)[C@@H](O)[C@@H]1O[C@H]1O[C@H](CO)[C@@H](O)[C@H](OC(N)=O)[C@H]1O)c1cnc[nH]1 (some centres not stated)	0.264 µM (active)
O=C(N[C@H]1CN2CCC1CC2)c1ccc(Cl)cc1	inactive
N#C[C@H](O[C@@H]1O[C@H](CO[C@@H]2O[C@H](CO)[C@H](O)[C@H](O)[C@H]2O)[C@H](O)[C@H](O)[C@H]1O)c1ccccc1	8.33 µM (active)
Cc1c(C(=O)c2cccc3ccccc23)c2cccc3c2n1[C@H](CN1CCOCC1)CO3	23.5 µM (active)
C[C@]12Cc3cn[nH]c3C[C@@H]1CC[C@@H]1[C@H]2CC[C@@]2(C)[C@H]1CC[C@]2(C)O	inactive
COC[C@H]1OC(=O)c2coc3c2[C@@]1(C)C1=C(C3=O)[C@@H]2CC[C@H](O)[C@@]2(C)C[C@@H]1OC(C)=O	2.09 µM (active)
CN(C)NC(=O)CCC(=O)O	inactive
COc1ccc(C(=O)c2c(C)n(CCN3CCOCC3)c3cc(I)ccc23)cc1	20.9 µM (active)
O=C(NCC1CCOCC1)c1cnc(Nc2ccc(Cl)cc2Cl)nc1C(F)(F)F	inactive
C[C@](O)(COc1ccc(C#N)cc1)C(=O)Nc1ccc(C#N)c(C(F)(F)F)c1	inactive
C[C@]12CCC(=O)C(O)=C1CC[C@@H]1[C@H]3CCC(=O)[C@@]3(C)CC[C@@H]12	inactive
O=C(Nc1ccncc1)C(=O)c1cn(Cc2ccc(Cl)cc2)c2ccccc12	0.0469 µM (active)

Assay: Quantitative High-Throughput drug screen in 47 multiple myeloma cell lines against the NCATS MIPE library collection: OCIMY7_PLB cell viability assay (AID 1918987); also: nearly all actives have a fitted effect of over 65% in size
Conditions: OCI-MY7 myeloma viability, CellTiter-Glo ATP, 48 h; series mostly up to 45.8 µM
In short: as §1

SMILES	Potency
N=c1c2c(-c3ccccc3)c(-c3ccccc3)n(Cc3ccccc3)c2ncn1C1CCC(O)CC1 (configuration not stated)	0.132 µM (active)
Cc1ccccc1-n1c(Cn2ncc3c(N)ncnc32)nc2cccc(C)c2c1=O	3.32 µM (active)
CCOC(=O)c1cncn1[C@H](C)c1ccccc1	inactive
CC[C@H]1C=CC=CC[C@@H](C)[C@H](O)[C@@](C)(O)C(=O)[C@@H](C)[C@H](O)[C@@H](C)C(=O)[C@@H](C)[C@H](O)[C@@H](C)C=CC(=O)O[C@@H]2[C@@H](C)[C@H](CC1)O[C@]1(CC[C@H](C)[C@H](C[C@@H](C)O)O1)[C@H]2C	0.001 µM (active)
CCNC(=O)CC1N=C(c2ccc(Cl)cc2)c2cc(OC)ccc2-n2c(C)nnc21 (configuration not stated)	18.7 µM (active)
N#C[C@H](O[C@@H]1O[C@H](CO[C@@H]2O[C@H](CO)[C@H](O)[C@H](O)[C@H]2O)[C@H](O)[C@H](O)[C@H]1O)c1ccccc1	10.5 µM (active)
Cc1c(C(=O)c2cccc3ccccc23)c2cccc3c2n1[C@H](CN1CCOCC1)CO3	13.2 µM (active)
CCN1C[C@]2(OC(=O)c3ccccc3NC(C)=O)CC[C@H](OC)[C@@]34[C@H]5CC6[C@@H](OC)C[C@](O)(C(C[C@@H]23)[C@@H]14)[C@@]5(O)[C@@H]6OC	inactive
CC(C)(C)c1cc(C=C(C#N)C#N)cc(Br)c1O	4.69 µM (active)
CCOP(=O)(OCC)C(C)NC(=O)N(CCCl)N=O (configuration not stated)	inactive
C[C@]12Cc3cn[nH]c3C[C@@H]1CC[C@@H]1[C@H]2CC[C@@]2(C)[C@H]1CC[C@]2(C)O	inactive
COC[C@H]1OC(=O)c2coc3c2[C@@]1(C)C1=C(C3=O)[C@@H]2CC[C@H](O)[C@@]2(C)C[C@@H]1OC(C)=O	0.418 µM (active)
COc1ccc(C(=O)c2c(C)n(CCN3CCOCC3)c3cc(I)ccc23)cc1	5.9 µM (active)
C=C1C[C@H]2[C@H]3CCC(=O)[C@@]3(C)CC[C@@H]2[C@@]2(C)C=CC(=O)C=C12	9.35 µM (active)
C[C@](O)(COc1ccc(C#N)cc1)C(=O)Nc1ccc(C#N)c(C(F)(F)F)c1	26.4 µM (active)
O=C(Nc1ccncc1)C(=O)c1cn(Cc2ccc(Cl)cc2)c2ccccc12	0.001 µM (active)
CC(=O)Nc1ccc(OC[C@](C)(O)C(=O)Nc2ccc([N+](=O)[O-])c(C(F)(F)F)c2)cc1	10.5 µM (active)
